Assay [1] is described as follows: qHTS assay for small molecule antagonists of retinoid X receptor alpha signaling (AID 588546; active = well fitted inhibition curve with a large enough effect in the signal ratio, with a control signal flat, not every such curve was filed as active; the % refers to the signal ratio;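 also: cells stimulated with 9-cis-retinoic acid as agonist; % is scaled to controls: 0 for no effect and ±100 for the full control effect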). The following applies: HEK293T RXRa-UAS-bla, beta-lactamase ratio, antagonist mode; measured here: W530 green channel, cytotoxicity proxy. Summed up:
(§1)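 Beta-lactamase reporter inhibition, read as CCF4 fluorescence ratio (ex 405, em 460/530 nm) after 2 h at RT. HEK293T UAS-bla cells, 2500/well, were stimulated with 9-cis-RA at 500 or 100 nM final alongside test compound for 18 h at 37 C.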
In general terms: qHTS replaces the single test concentration by a dilution series.

The target of assay [2] is Retinoic acid receptor RXR-alpha (Homo sapiens) (UniProt P19793). The assay is described as above. The following applies: HEK293T RXRa-UAS-bla, beta-lactamase ratio, antagonist mode. Summed up:
as §1

Assay [3] has as its target Thyroid hormone receptor beta (Homo sapiens) (UniProt P10828). Put plainly: qHTS assay for small molecule antagonists of thyroid hormone receptor beta signaling (AID 588547; active = well fitted inhibition curve with a large enough effect in the signal ratio, with a control signal flat, not every such curve was filed as active; the % refers to the signal ratio;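 also: cells stimulated with 0.4 nM T3 agonist during compound exposure; % is scaled to controls: 0 for no effect and ±100 for the full control effect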). The following applies: TR-UAS-bla HEK293, beta-lactamase ratio, antagonist mode, 18 h. The procedure, abridged: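 TR-UAS-bla GripTite HEK293 cells in 2% charcoal/dextran FBS medium; compounds 0.59 nM to 92 uM with T3 at 0.4nM final, 18 h at 37 C. Beta-lactamase read by CCF4 fluorescence (460/530 nm); Hill fits gave IC50 and efficacy.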

The target of assay [4] is Voltage-gated inwardly rectifying potassium channel KCNH2 (Homo sapiens) (UniProt Q12809). Put plainly: qHTS Assay for Small Molecule Inhibitors of the Human hERG Channel Activity (AID 588834).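 Also: top concentration of the series differs between compounds; % is scaled to controls: 0 for no effect and ±100 for the full control effect; lower thallium flux fluorescence means stronger hERG block; nearly all actives have a fitted effect of over 50% in size.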 Summed up:
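hERG block measured as reduced thallium-dye (FluxOR) fluorescence after stimulation buffer addition, read over 2 min. Cells were hERG-BacMam-transduced U2OS exposed to compound ~10 min […]; concentration-response fitted with Hill equation for AC50.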

In assay [5] the target is Luciferin 4-monooxygenase (Photinus pyralis) (UniProt P08659). The experiment in a line: Biochemical firefly luciferase enzyme assay for NPC (AID 624030).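 Also: purified P. pyralis luciferase at 10 nM with luciferin and ATP substrate; 0% = DMSO and -100% = full luciferase inhibition by PTC124 control; nearly all actives have a fitted effect of over 70% in size.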 The procedure, abridged:
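Purified P. pyralis luciferase at 10 nM in 50 mM Tris Acetate (final), luminescence read within 5 minutes of enzyme addition to compounds. Activity normalised to PTC124 versus DMSO; concentration-response curves classed by r2, magnitude and activity.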

Assay [6] can be described thus: qHTS assay for small molecule agonists of the antioxidant response element (ARE) signaling pathway (AID 651741; active = well fitted activation curve with a large enough effect in the signal ratio; the % refers to the signal ratio; also: % of control where 0% means no effect). Summed up:
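Stably integrated ARE-beta-lactamase reporter HepG2 cells; 16 h compound incubation, 37 C; LiveBLAzer FRET substrate 2 h at room temperature; fluorescence intensity.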

Assay [7] can be described thus: qHTS assay for small molecule activators of the p53 signaling pathway (AID 651743; active = well fitted activation curve with a large enough effect in the signal ratio, not every such curve was filed as active; the % refers to the signal ratio; also: % of control where 0% means no effect). Conditions: HCT-116 p53RE-bla, beta-lactamase FRET ratio, 16 h; activation: stronger effect = higher value. Summed up: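 Following 16 hours of compound exposure at 37 C, HCT-116 cells bearing the p53RE-bla reporter were loaded with LiveBLAzer B/G FRET substrate for 2 hours at room temperature and fluorescence intensity was recorded.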

Assay [8] is described as follows: qHTS assay for small molecule activators of the nuclear factor-kappa B (NF-kB) signaling pathway (AID 651749; active = well fitted activation curve with a large enough effect in the signal ratio; the % refers to the signal ratio; also: % of control where 0% means no effect). The following applies: NF-kB-bla ME-180 cells, beta-lactamase FRET ratio, 16 h; activation: stronger effect = higher value. Summed up: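 In this qHTS format, compounds acting as activators increase NF-kB-driven beta-lactamase in ME-180 cells, measured as disrupted FRET after 16 hr exposure at 37C and 5% CO2.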

Assay [9] has as its target Tumor necrosis factor (Homo sapiens) (UniProt P01375). Put plainly: qHTS assay to identify small molecules that stimulate Tumor Necrosis Factor-alpha (TNF-alpha) secretion (AID 651757; active = well fitted curve in the direction sought with a large enough effect in the signal ratio; the % refers to the signal ratio; also: 0% is about no effect). The procedure, abridged:
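Secreted TNF-alpha quantified by TR-FRET sandwich of two labeled anti-TNF-alpha antibodies, incubated 3 hr at room temperature. Preceded by 17 hr, 37 C compound treatment of THP-1 cells at 3000 cells/well.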

Assay [10] can be described thus: qHTS assay for environmental chemicals that activate the Aryl hydrocarbon Receptor (AhR) signaling pathway (AID 651777). Also: % of control where 0% means no effect; nearly all actives have a fitted effect of over 15% in size. Conditions: 1A2-DRE human hepatoma cells, luciferase, 24 h; activation: stronger effect = higher value. Summed up:
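Induction of CYP1A2 transcription through AhR is detected by luciferase in 1A2-DRE hepatoma cells. Compounds or DMSO act for 24 hr at 37 C before a 30 min One-Glo step at room temperature.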

In assay [11] the target is Peroxisome proliferator-activated receptor alpha (Homo sapiens) (UniProt Q07869). Put plainly: qHTS assay for small molecule agonists of the peroxisome proliferator-activated receptor alpha (PPARalpha) signaling pathway (AID 651778). Also: % of control where 0% means no effect. Conditions: PathHunter PPARalpha complementation, chemiluminescence, 6 h; stronger effect = higher value. Summed up: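 Enzyme-fragment complementation assay in which ligand-bound PPARalpha translocates and forms an active enzyme that generates chemiluminescence. Cells were plated overnight, exposed to compound for 6 hr at 37 C, and then given detection reagent for 60 min at room temperature.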

Assay [12] can be described thus: qHTS assay for small molecule agonists of the antioxidant response element (ARE) signaling pathway measured by Nrf2-dependant transcriptional activity (AID 720636; active = well fitted curve in the direction sought with a large enough effect in the repeat runs; an effect the other way counts as inactive or inconclusive;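 also: HepG2 cells with an ARE-driven luciferase reporter; % of control where 0% means no effect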). Summed up: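 We exposed ARE-luc HepG2 cells, seeded in assay medium with 1% dialyzed FBS and allowed 6 hr to adhere, to test compounds overnight (16 hr, 37 C) before measuring luciferase with ONE-Glo.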

A short description of assay [13]: qHTS assay for small molecule antagonists of the retinoid-related orphan receptor gamma (ROR-gamma) signaling pathway - cell viability counter screen (AID 720652; active = well fitted curve in the direction sought with a large enough effect in the repeat runs; an effect the other way counts as inactive or inconclusive;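 also: CHO reporter cells with doxycycline-induced ROR-gamma expression; compound exposure lasted 16 hr before ATP read; % is scaled to controls: 0 for no effect and ±100 for the full control effect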). Summed up:
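Cytotoxicity counter screen: intracellular ATP (CellTiter-Glo luminescence) measured in the doxycycline-induced CHO RORE-luciferase reporter line after 16 hr compound exposure at 37 C, 5% CO2.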

Assay [14] in a line: qHTS Assay for Identifying Gametocytocidal Compounds (AID 743244).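 Also: % is scaled to controls: 0 for no effect and ±100 for the full control effect; actives lower the fluorescent signal which means gametocytes are killed.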 The following applies: P. falciparum 3D7 stage III-V gametocytes, alamarBlue, 72 h; max response: stronger effect = lower value. Summed up: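 Stage III–V gametocytes of P. falciparum 3D7 were seeded at 20,000 cells/well onto pre-dispensed compounds. After 72 h, 37 °C, 5% CO2, alamarBlue was added for another 24 h.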

Assay [15] can be described thus: qHTS assay for cell viability of HEK293 cells (AID 743288). Also: % is scaled to controls: 0 for no effect and ±100 for the full control effect; nearly all actives have a fitted effect of over 50% in size. The following applies: ATP luminescence (CellTiter-Glo), 18 h; max response: stronger effect = lower value. The procedure, abridged:
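Readout is luciferase-coupled ATP content (CellTiter-Glo luminescence, 30 min room temperature) as a measure of metabolically competent cells. Parental HEK293 cells were plated 5 h or more before compound addition, then treated 18 h at 37 C.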

Assay [16] can be described thus: qHTS assay for cell viability of the p53RE-bla HCT-116 cell line (AID 743292). Also: % is scaled to controls: 0 for no effect and ±100 for the full control effect; nearly all actives have a fitted effect of over 55% in size. Summed up:
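In this qHTS counter-screen, metabolically competent p53RE-bla HCT-116 cells were counted via their ATP content. Compounds were applied for 16 h at 37 C and luciferase-coupled luminescence was measured.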

Assay [17] in a line: P-glycoprotein substrates identified in KB-8-5-11 adenocarcinoma cell line, qHTS therapeutic library screen (AID 1346987). Also: % is scaled to controls: 0 for no effect and ±100 for the full control effect; nearly all actives have a fitted effect of over 65% in size. Summed up:
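Compounds are pinned in dose-response onto KB-8-5-11 cells (500 cells/well, colchicine-free medium) and left 72 h at 37 degree C. CellTiter-Glo luminescence then yields AC50 values.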

Assay [18] concerns the target Cytochrome P450 2D6 (Homo sapiens) (UniProt P10635). Put plainly: Cytochrome P450 family 2 subfamily D member 6 (CYP2D6) small molecule antagonists: luciferase biochemical (cell-free) qHTS assay (AID 1645840; active = well fitted curve in the direction sought with a large enough effect in the repeat runs; an effect the other way counts as inactive or inconclusive; also: % is scaled to controls: 0 for no effect and ±100 for the full control effect; nearly all actives have a fitted effect of over 55% in size). The procedure, abridged: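 P450-Glo CYP2D6 system: proluciferin substrate converted by enzyme to luciferin, read by luminescence proportional to activity. Enzyme-substrate mix with compound 10 min at room temperature, then NADPH regeneration 1 h before detection reagent.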

The target in assay [19] is Cytochrome P450 2C9 (Homo sapiens) (UniProt P11712). Put plainly: Cytochrome P450 family 2 subfamily C member 9 (CYP2C9) small molecule antagonists: luciferase biochemical (cell-free) qHTS assay (AID 1645842; active = well fitted curve in the direction sought with a large enough effect in the repeat runs; an effect the other way counts as inactive or inconclusive; also: % is scaled to controls: 0 for no effect and ±100 for the full control effect; nearly all actives have a fitted effect of over 55% in size). Summed up: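 P450-Glo CYP2C9 system: proluciferin substrate with enzyme in mix containing 0.4% BSA, 10 min at room temperature, then NADPH regeneration solution added and incubated 1 h at 37C. Detection reagent stopped reaction; luminescence read after 20 min as RLU.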

The subject of another assay is KB-3-1. Put plainly: Cytotoxic Profiling of Annotated Libraries Using Quantitative High-Throughput Screening (AID 1296008). Also: % is scaled to controls: 0 for no effect and ±100 for the full control effect; nearly all actives have a fitted effect of over 60% in size. The following applies: Five cell lines viability, CellTiter-Glo ATP luminescence, 48-72 h; max response: stronger effect = lower value. The procedure, abridged:
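Cells exposed to compounds for 48 or 72 hr at 37 degrees Celsius. Viability read as ATP-coupled luminescence with CellTiter-Glo after 10 min at room temperature.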
(ATP-based viability assays read luminescence as a measure of living cells.)

Assay [20] can be described thus: Drug repurposing screens with cells derived from glioblastoma tumor samples (AID 1345199). Also: % is scaled to controls: 0 for no effect and ±100 for the full control effect; nearly all actives have a fitted effect of over 40% in size. The following applies: GBM patient neurospheres viability, ATP luminescence, 48 h; Potency: tumour line A; series mostly up to 45.9 µM. The procedure, abridged: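 Primary testing used CD133+ neurospheres from four GBM patients, seven concentrations, 48 h exposure and ATP-based viability; confirmation added three slower-growing patient lines.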

Assay [21] deals with Nuclear receptor subfamily 1 group I member 2 (Rattus norvegicus) (UniProt Q9R1A7). Put plainly: qHTS assay for small molecule activators of the rat pregnane X receptor (rPXR) signaling pathway (AID 651751; call rule not given here; also: 0% is about no effect). The following applies: rPXR reporter cells, luciferase (One-Glo), 24 h.
A short description of assay [22]: qHTS assay for small molecule activators of the human pregnane X receptor (PXR) signaling pathway (AID 720659; call rule not given here; also: 0% is about no effect).

“And” between values parts separate entries of the source, which are not always exact repeats. Equal entries are not always repeated. Records with an inconclusive call do not appear. The source made the active and inactive calls. Unless noted, calls follow the shape of the dose curve; as a rule, active = well fitted curve in the direction sought with a large enough effect; inconclusive = small, poorly fitted or top-dose-only effect, or another doubt; inactive = no such curve, though single readings can be large; an effect the other way counts as inactive or inconclusive.

Nuclear receptor subfamily 1 group I member 2 (Rattus norvegicus), sequence (Q9R1A7 whole entry, looked up): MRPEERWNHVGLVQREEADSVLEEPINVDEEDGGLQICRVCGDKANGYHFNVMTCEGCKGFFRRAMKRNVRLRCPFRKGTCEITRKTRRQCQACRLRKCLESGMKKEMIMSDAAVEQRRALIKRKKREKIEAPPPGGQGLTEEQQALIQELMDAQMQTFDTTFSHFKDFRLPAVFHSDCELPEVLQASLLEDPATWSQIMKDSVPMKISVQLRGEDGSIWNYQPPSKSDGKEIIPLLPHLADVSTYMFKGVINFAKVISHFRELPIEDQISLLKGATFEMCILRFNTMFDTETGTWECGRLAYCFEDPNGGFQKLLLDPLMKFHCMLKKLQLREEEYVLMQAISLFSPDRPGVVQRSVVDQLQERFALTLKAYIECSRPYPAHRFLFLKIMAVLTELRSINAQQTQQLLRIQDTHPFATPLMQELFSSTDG
Thyroid hormone receptor beta (Homo sapiens), sequence (P10828 whole entry, looked up): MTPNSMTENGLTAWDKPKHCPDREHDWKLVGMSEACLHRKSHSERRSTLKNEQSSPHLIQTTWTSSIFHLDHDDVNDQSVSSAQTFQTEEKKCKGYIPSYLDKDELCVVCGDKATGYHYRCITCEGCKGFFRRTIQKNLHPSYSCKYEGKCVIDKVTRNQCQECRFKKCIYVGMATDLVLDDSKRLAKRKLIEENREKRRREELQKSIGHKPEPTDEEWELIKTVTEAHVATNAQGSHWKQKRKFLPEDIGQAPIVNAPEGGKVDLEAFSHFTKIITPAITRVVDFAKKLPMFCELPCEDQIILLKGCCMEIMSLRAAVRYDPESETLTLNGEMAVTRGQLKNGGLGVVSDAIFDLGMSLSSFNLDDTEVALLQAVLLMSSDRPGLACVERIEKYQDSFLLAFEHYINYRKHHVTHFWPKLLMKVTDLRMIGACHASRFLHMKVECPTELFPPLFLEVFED
Peroxisome proliferator-activated receptor alpha (Homo sapiens), sequence (Q07869 whole entry, looked up, the tested form may be a part): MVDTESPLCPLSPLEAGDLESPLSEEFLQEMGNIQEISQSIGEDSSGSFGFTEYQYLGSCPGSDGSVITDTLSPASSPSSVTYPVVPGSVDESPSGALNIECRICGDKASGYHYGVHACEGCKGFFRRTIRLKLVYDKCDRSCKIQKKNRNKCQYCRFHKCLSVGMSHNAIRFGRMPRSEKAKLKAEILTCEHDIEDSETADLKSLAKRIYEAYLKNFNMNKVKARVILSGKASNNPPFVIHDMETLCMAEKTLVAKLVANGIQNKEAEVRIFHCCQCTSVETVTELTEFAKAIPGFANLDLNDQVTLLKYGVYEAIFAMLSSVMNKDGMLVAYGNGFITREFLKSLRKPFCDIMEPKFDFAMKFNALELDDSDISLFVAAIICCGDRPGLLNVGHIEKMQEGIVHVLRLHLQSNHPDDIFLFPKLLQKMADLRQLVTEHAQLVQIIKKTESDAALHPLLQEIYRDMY
Cytochrome P450 2D6 (Homo sapiens), sequence (P10635 whole entry, looked up): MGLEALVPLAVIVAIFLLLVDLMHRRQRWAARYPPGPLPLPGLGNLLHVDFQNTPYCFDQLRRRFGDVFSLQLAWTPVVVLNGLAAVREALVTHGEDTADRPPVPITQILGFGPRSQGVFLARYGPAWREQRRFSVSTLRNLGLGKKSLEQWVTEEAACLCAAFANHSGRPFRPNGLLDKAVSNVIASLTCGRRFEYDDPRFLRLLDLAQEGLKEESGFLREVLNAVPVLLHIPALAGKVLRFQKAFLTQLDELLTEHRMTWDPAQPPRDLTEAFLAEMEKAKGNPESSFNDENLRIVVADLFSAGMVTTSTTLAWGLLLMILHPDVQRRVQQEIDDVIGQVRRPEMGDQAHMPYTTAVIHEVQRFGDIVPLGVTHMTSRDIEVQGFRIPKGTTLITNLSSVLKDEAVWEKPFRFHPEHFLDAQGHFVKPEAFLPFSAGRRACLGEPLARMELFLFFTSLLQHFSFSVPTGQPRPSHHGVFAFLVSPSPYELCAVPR
Tumor necrosis factor (Homo sapiens), sequence (P01375 whole entry, looked up): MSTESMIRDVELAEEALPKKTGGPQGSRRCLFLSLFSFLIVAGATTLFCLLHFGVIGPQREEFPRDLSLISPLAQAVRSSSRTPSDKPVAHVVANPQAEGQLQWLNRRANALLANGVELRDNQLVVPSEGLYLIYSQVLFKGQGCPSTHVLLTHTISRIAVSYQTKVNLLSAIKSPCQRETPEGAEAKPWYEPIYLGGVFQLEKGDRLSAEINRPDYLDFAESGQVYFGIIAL
Retinoic acid receptor RXR-alpha (Homo sapiens), sequence (P19793 whole entry, looked up): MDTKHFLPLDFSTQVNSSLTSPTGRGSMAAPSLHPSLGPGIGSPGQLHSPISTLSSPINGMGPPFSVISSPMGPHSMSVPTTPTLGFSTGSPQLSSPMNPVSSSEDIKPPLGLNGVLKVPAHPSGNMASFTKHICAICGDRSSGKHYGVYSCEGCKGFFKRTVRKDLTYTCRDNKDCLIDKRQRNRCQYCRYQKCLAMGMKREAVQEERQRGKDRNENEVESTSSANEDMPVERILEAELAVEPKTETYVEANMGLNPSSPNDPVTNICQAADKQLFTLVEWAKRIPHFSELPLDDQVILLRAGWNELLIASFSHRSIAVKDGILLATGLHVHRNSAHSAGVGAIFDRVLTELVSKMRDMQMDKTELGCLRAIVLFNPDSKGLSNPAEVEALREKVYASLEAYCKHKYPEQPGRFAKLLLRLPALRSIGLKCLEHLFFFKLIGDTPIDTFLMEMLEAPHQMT
Luciferin 4-monooxygenase (Photinus pyralis), sequence (P08659 whole entry, looked up): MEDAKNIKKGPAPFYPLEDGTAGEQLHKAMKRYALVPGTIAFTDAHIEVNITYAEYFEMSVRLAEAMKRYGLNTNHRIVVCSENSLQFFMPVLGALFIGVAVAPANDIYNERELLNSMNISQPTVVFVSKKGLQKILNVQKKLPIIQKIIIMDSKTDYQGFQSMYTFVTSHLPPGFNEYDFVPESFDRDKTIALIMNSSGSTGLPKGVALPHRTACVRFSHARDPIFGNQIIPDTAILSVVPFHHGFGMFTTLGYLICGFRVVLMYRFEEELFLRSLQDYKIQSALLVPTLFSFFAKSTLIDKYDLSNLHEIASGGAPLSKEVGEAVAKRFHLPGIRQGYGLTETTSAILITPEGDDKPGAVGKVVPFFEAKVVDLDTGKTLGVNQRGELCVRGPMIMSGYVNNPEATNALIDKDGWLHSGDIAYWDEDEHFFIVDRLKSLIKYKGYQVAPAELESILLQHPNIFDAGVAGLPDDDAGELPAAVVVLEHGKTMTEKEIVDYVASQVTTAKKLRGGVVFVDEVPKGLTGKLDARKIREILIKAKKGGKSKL
Cytochrome P450 2C9 (Homo sapiens), sequence (P11712 whole entry, looked up): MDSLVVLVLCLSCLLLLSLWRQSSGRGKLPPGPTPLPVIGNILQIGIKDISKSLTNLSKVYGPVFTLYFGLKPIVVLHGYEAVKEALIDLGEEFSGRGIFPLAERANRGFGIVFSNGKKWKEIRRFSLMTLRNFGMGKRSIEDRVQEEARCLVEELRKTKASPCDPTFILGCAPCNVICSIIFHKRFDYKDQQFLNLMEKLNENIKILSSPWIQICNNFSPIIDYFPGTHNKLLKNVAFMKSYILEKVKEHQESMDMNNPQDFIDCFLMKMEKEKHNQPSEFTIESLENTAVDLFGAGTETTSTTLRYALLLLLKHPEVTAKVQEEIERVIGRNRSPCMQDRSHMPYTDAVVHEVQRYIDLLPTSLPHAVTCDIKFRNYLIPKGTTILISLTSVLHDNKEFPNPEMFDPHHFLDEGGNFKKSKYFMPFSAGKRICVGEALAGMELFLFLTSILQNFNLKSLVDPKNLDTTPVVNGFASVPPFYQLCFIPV
Voltage-gated inwardly rectifying potassium channel KCNH2 (Homo sapiens), sequence (Q12809 whole entry, looked up): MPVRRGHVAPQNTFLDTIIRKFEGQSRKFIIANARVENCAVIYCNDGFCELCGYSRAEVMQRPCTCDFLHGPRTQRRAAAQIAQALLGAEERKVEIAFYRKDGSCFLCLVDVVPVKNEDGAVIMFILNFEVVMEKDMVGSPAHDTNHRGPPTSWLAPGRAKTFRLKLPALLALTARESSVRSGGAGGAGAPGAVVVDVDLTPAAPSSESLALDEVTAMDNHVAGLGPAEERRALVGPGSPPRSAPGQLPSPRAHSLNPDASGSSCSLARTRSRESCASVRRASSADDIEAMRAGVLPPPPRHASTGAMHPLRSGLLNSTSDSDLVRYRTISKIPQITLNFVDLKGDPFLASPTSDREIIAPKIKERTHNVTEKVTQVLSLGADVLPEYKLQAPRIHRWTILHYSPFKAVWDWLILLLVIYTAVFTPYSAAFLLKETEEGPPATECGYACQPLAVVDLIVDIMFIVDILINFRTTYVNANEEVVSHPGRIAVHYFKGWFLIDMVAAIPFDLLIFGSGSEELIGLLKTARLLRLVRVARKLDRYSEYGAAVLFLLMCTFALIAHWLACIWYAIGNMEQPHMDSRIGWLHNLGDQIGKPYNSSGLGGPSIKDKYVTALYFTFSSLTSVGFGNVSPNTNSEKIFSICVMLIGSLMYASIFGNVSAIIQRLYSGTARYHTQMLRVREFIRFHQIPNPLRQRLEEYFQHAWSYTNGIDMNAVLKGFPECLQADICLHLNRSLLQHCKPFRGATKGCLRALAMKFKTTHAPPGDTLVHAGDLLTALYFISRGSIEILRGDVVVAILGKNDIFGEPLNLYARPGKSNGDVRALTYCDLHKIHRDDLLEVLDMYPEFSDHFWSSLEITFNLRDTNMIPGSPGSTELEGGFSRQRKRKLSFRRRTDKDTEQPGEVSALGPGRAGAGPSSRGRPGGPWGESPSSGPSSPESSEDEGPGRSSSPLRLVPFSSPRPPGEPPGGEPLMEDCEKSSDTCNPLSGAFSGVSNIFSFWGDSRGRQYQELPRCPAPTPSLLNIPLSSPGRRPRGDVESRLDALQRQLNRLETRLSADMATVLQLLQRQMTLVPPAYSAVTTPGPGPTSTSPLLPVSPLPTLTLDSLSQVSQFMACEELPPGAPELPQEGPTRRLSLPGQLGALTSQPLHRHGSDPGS

Take `COC(=O)c1ccccc1C(=O)OC`: the max response in assay [1] is -2.9%; in assay [2], 2.81% (inactive); in assay [11] it was 0.0123% (inactive) and 4.21% (inactive); in assay [14], -14.6% (inactive); in [15] it was -1.85% (inactive) and 5.33% (inactive); in the assay on KB-3-1, 3.72% (inactive). The max response in [21] was 5.6% (inactive) and 2.87% (inactive). Further, in assay [3], the activity change % (negative = inhibition) is 0.995% (inactive) and 14.6% (inactive). Moreover, the Potency result in [4], in assay [5], in assay [6], in [12], in [17] and in [18] was “inactive” throughout. The Potency entry in assay [19] and in [20] was “inactive” each time. The activation in assay [7] was -1.52% (inactive) and -1.95% (inactive); in assay [8], -0.143% (inactive) and 1.34% (inactive); in [10], 1.37% (inactive) and 0.566% (inactive). In addition, the outcome in assay [9], in [13], in [16] and in assay [22] was inactive.

The record behind these values is PubChem BioAssay (NCATS).
